target: ZNF250; assay: pooled miR-30 sensor sort-seq; sequence = guide strand; settings: shRNA
Further: reference of the scale not given here.

Sequence	sensor-assay potency score (higher = more potent)
TTACTAAGGACTGAGCTCTGGC	0.163
TTGTCTGAGTAGTCACTCCACA	-0.51
TGTATTTTGACTCTCTCCCTTG	-0.459
TTATTTTCTTGATCAATCCTCC	0.32

target: ZNF259; assay: as above; settings: shRNA

Sequence	sensor-assay potency score (higher = more potent)
TCACACTTGCATCACAAGCTGT	-0.681
TTGTAGTGTGTGATCACCAGGG	0.392
TTCATTTCTGAGATCTTCCTCT	0.123
TTCTGAGATCTTCCTCTTCTGG	-1.55
TTTTCCACAAAACTGTTCCCTG	-0.697
TTGCAGTAACAGTTCATGCATA	-0.757
TAAACTCCTGTAGTCTCTCCGT	-0.469
TCAGTCTTCACCACTTCTCTGT	0.0434
TTCAGTTTGACAATGAACTCAT	0.875
TAACACAATAGGCTCACACTTG	-0.434
TTGTACTAGCTTCATGTTGGTC	-0.732
TTCGATGATCTGGTCCATCTTC	-0.231

target: ZNF263; assay: as above; settings: shRNA

Sequence	sensor-assay potency score (higher = more potent)
TTTCAGTGCAGTCCACACCCAT	-0.797
TTCAGTGCAGTCCACACCCATA	-1.37
TTATAGGGTCTCTCTCCCGTAT	-0.848
TTTTATGCCAATCCTCTGCTGC	0.0855
TGAAGCTCGGTGACTCTCGTGC	0.166
TAAGGTAAACTGGACAGTCAGG	-0.825
TTATCAGACACCTACTTCCTCT	-0.271
TACACAGTCTTTCAGCTGCATG	-1.42
TTGAAGCTCGGTGACTCTCGTG	-0.044
TTTGGCTGCAGTTCCTTCGGTC	0.0507

target: ZNF300; assay: as above; settings: shRNA

Sequence	sensor-assay potency score (higher = more potent)
TTTTTTTCTTGAATTGCTCTTA	0.496
ATGAGTTCTGTCTTCCTGCTGA	0.161
TTACTGAATCTGATCAACCTAT	-0.267
TGAGTTGTGACTTCTTAGCAAA	-1.22
TTAGTCTTAACATCTAATGCTT	-0.171
TTGCTCTTATAACAACTCGGTA	-1.42
TTCTGTATGCTTAACTTGCTGT	-0.0649
TTCCACATTCAGAACAATCATA	-0.99
TAGTCTTAACATCTAATGCTTC	-0.419
TAAAACAAGGTCTGACTTCTGA	-0.123

target: ZNF322A; assay: as above; settings: shRNA

Sequence	sensor-assay potency score (higher = more potent)
TTCACCAATGTGTACTGTCTGA	-0.693
TAAGACAGGAGCTTCTACCAAA	-0.88
TATGAGTCAACTAACTATGAGA	-0.783
TTTTTCACCAATGTGTACTGTC	0.583

From the OligoGym collection
